Experimental data: PubChem BioAssay (Tox21)
Inconclusive results are not listed. A call without a number means that no potency is given here. Activity calls are given as the source filed them. Calls come from the whole dose curve; as a rule, active = well fitted cell-killing curve with a large enough effect in the repeat runs; inconclusive = weak or mixed curves, or effect the other way; inactive = flat fitted curve, though single readings scatter.
Potency is the fitted concentration of half-maximal effect.

Experiment: cAMP Responsive Elements (CRE) small molecule antagonists, cell-based qHTS assay: qHTS cell viability counter screen (AID 2060913); note: nearly all actives have a fitted effect of over 40% in size
Conditions: CRE-bla HEK293T viability, CellTiter-Glo luminescence, 5 h; series mostly up to 92.4 µM
In short: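 CRE-bla HEK293T cells were seeded in assay medium with 10% dialyzed FBS, incubated 18 hrs at 37 C, then exposed to compounds plus 0.25 uM final NKH477 for 3 hrs. Viability was read by CellTiter-Glo luminescence after 30 min, in the same wells.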
With `Cc1cc(=O)oc2cc(N(C)C)ccc12` the Potency was “inactive”. For `CC(C)COC(=O)CC(C(=O)OCC(C)C)S(=O)(=O)O` (centres undefined), the Potency was “inactive”. With `CC(C)NC(=O)c1ccc(C=O)cc1` the Potency was “inactive”. For `CCCCN1C=CN(C)C1`, the viability change, negative = cytotoxic was 7.21% [at 18.9 µM] (inactive). With `C1CCCCCCCCCCC1` the viability change, negative = cytotoxic was 3.07% [at 18.9 µM] (inactive). With `C=CC(C)C#N` (centres undefined) the Potency was “inactive”. With `CN1C(C(=O)Nc2ccccn2)=C(O)c2ccccc2S1(=O)=O` the Potency was “inactive”. With `COc1cc(S(=O)(=O)O)c(C)cc1N=Nc1c(O)ccc2cc(S(=O)(=O)O)ccc12` the Potency was “inactive”. For `CC(C)(C)NSc1nc2ccccc2s1`, the Potency was “inactive”. For `O=C(c1ccco1)N1CCNCC1`, the Potency was “inactive”. For `N[C@@H](Cc1ccc(O)cc1)C(=O)O`, the viability change, negative = cytotoxic was -0.963% [at 8.39 µM] (inactive). With `COCCOCC(OC)OC` the Potency was “inactive”. For `CCCCC/C=C\C=C\C(=O)OCC`, the Potency was “inactive”. For `CC(C)(C)c1ccc(C(=O)CCCN2CCC(OC(c3ccccc3)c3ccccc3)CC2)cc1`, the Potency was “inactive”. For `C=CC(=O)OCCCC`, the Potency was “inactive”. With `CC1COC(=O)O1` (centres undefined) the Potency was “inactive”. For `C[C@H]1O[C@@H](O[C@H]2[C@@H](O)C[C@H](O[C@H]3[C@@H](O)C[C@H](O[C@H]4CC[C@@]5(C)[C@H](CC[C@@H]6[C@@H]5C[C@@H](O)[C@]5(C)[C@@H](C7=CC(=O)OC7)CC[C@]65O)C4)O[C@@H]3C)O[C@@H]2C)C[C@H](O)[C@@H]1O`, the Potency was 0.0632 µM (active). With `N#CCCCC(C#N)CCC#N` (centres undefined) the Potency was “inactive”. For `CC(=O)Oc1ccc(C(c2ccc(OC(C)=O)cc2)c2ccccn2)cc1`, the Potency was “inactive”. For `CC(C)[N+](C)(C)CC(O)COc1cccc2ccccc12` (centres undefined), the Potency was “inactive”. For `O=C(Nc1cccc([N+](=O)[O-])c1)c1cc2ccccc2cc1O`, the Potency was “inactive”. With `CC(=O)OCC(=O)[C@@]1(O)[C@H](C)C[C@H]2[C@@H]3CCC4=CC(=O)C=C[C@]4(C)[C@@]3(F)[C@@H](O)C[C@@]21C` the Potency was “inactive”. For `Cc1cc(NC(=O)C(=O)O)cc(C)c1Oc1ccc(O)c2c1CCC2`, the Potency was “inactive”. With `Cc1ccc(C)o1` the Potency was “inactive”. In the case of `CN(C)CCOC(=O)COc1ccc(Cl)cc1`, the Potency is reported as “inactive”. For `CC(CCC(=O)O)(c1ccc(O)cc1)c1ccc(O)cc1`, the Potency was “inactive”. For `CCOc1nc2cccc(C(=O)OC(C)OC(=O)OC3CCCCC3)c2n1Cc1ccc(-c2ccccc2-c2nn[nH]n2)cc1` (centres undefined), the Potency was 48.5 µM (active). For `Oc1ccc(C2(c3ccc(O)c(C4CCCCC4)c3)CCCCC2)cc1C1CCCCC1`, the Potency was 43.3 µM (active). With `O=c1[nH]sc2cc(Cl)ccc12` the Potency was “inactive”. With `Nc1ncnc2c1ncn2[C@H]1CC[C@@H](CO)O1` the Potency was “inactive”. In the case of `Cc1cccc([N+](=O)[O-])c1C`, the Potency is reported as “inactive”. In the case of `O=C(Nc1ccc(Cl)c(Cl)c1)C1CC1`, the Potency is reported as “inactive”. For `O=C1c2c(O)ccc([N+](=O)[O-])c2C(=O)c2c([N+](=O)[O-])ccc(O)c21`, the Potency was 27.1 µM (active). With `SCCc1cnccn1` the Potency was “inactive”. In the case of `CCCCCCCCCc1ccc(OCCOCCO)cc1`, the Potency is reported as 22.8 µM (active). In the case of `Cc1ccc(S(=O)(=O)NC(=O)NC2CCCCC2)cc1`, the Potency is reported as “inactive”. For `Cc1ccc(Cl)c(OCC(O)CNC(C)(C)C)c1` (centres undefined), the Potency was “inactive”. With `S=C1NC=NC2N=CNC12` (centres undefined) the Potency was 3.06 µM (active). In the case of `CCCCCCC(=O)O`, the Potency is reported as “inactive”.
